# Sampled rows, rich in hits. Any-hit rate of the full collection: about 4.5%.
# CSC inhib: cancer stem cell inhibition. cancer stem cell-like cells viability, luminescence. actives 1.1% (n = 300,000). AID 2717. inhibition, % at 7.5 µM; in the data active means inhibition above about 75%; tested in HMLE shEcad cells
# Mdm2 MdmX PPI: human Mdm2/MdmX binding inhibition; O15151+Q00987; SaOS-2 split-luciferase Mdm2/MdmX complementation, luminescence; inhibition, % at 8 µM; actives 3% (n = 330,000); AID 485346;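 active means inhibition of at least 50% at 8 µM in the primary screen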
# Beta cell apopt: beta cell apoptosis inhibition | INS-1E cytokine-induced death, ATP luminescence, 48 h; percent of positive-control rescue, neutral wells zero | actives 0.8% (n = 300,000) | protection from apoptosis, % (no concentration beside the values);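 active means Every replicate reaches about 75%, or at least half do and their mean reaches it too, limit read from the data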;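 further: 0% = cytokine-treated negative control wells and 100% = positive control rescue; higher means more ATP so stronger rescue from cytokine killing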
# Gli-Sufu block: Gli-Sufu pathway antagonism; Sufu-KO-LIGHT fibroblasts, Gli luciferase reporter luminescence; inhibition, % at 5 µM; actives 0.74% (n = 340,000); AID 588413;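 active means inhibition above about 55%, limit read from the data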;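 further: 0% = DMSO-treated cells and 100% = wells with medium but no cells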
# 697 NFkB inh: inhibitors of the PMA/ionomycin-induced NF-kB reporter in 697 B cells; 697 B-cell NF-kB luciferase reporter, 16 h; AID 435022; inhibition, % at 4 µM; actives 0.33% (n = 330,000); in the data active means inhibition above about 35%
# Jurkat NFkB inh: lowers PMA/ionomycin-induced NF-kB signal in Jurkat cells; PMA/ionomycin-induced NF-kB luciferase reporter, luminescence; inhibition, % at 4 µM; actives 0.53% (n = 330,000); in the data active means inhibition above about 50%
# Mdm2-MdmX conf: confirmation of human Mdm2/MdmX interaction inhibitors | shares compounds with Mdm2 MdmX PPI | actives 55% (n = 10,000) | Mdm2-MdmX binding, luminescent assay | inhibition, % at 8 µM; in the data active means inhibition above about 40%
# Full FLuc ctr: inhibits full-length luciferase, flagging false Mdm2/MdmX hits | inhibition, % at 8 µM | shares compounds with Mdm2 MdmX PPI | actives 77% (n = 6,200) | SaOS-2 full-length luciferase counterscreen, luminescence;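 active means mean inhibition at 8 µM reaching about 37%, which flags the compound as non-specific, limit read from the data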;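 further: p53-null SaOS-2 cells with luciferase driven by a doxycycline-inducible promoter; compound on cells about two nights before reading with doxycycline added after day one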
# * = called active by the depositor; ? = inconclusive; . = no result shown.
SMILES,CSC inhib,Mdm2 MdmX PPI,Beta cell apopt,Gli-Sufu block,697 NFkB inh,Jurkat NFkB inh,Mdm2-MdmX conf,others
COc1ccc2[nH]c3c(c2c1)CCNC3=O,-23,71*,-9,-6,-10,-7,48*,Full FLuc ctr=34
Nc1nc(C2CCOCC2)cs1,0,20,-3,3,6,-1,.,
CC(=O)c1c(C)[nH]c(C(=O)COC(=O)CCCOc2ccccc2)c1C,1,-1,-11,31,6,-1,.,
COc1ccccc1-c1cc(C(F)(F)F)nc(S(=O)(=O)CCCC(=O)NCc2ccc(F)cc2)n1,77*,99*,-29,-7,-23,-13,90*,Full FLuc ctr=51*
O=C(CC(C(=O)O)c1cccc(Cl)c1Cl)c1ccccc1 (stereo not drawn),10,4,-5,6,10,11,.,
Cc1ccc(C(=O)OCC(=O)NC2CC2)cc1S(=O)(=O)N1CCOCC1,.,7,-1,8,7,2,.,
C[C@@H]1CN([C@H](C)CO)C(=O)c2cc(NC(=O)Nc3ccc(C(F)(F)F)cc3)ccc2O[C@H]1CN(C)S(=O)(=O)c1ccc(Cl)cc1,78*,85*,-7,3,-3,8,16,
O=C(COc1ccc(Cl)cc1Cl)NN=C1c2ccccc2-c2ccccc21,3,82*,-7,4,-10,-5,20,
C1CCCCCC(NCCN2CCNCC2)CCCCC1,45,97*,1,6,-27,23,93*,Full FLuc ctr=23
O=C(O)c1c2c(nc3ccccc13)/C(=C/c1ccc(O)cc1)CC2,-9,62*,1,35,-25,3,60*,Full FLuc ctr=106*
CCc1ccc(NC(=O)CSc2n[nH]c(=O)n2C2CC2)cc1,.,-24,.,1,-27,5,.,
COc1cc(NC(=O)c2cc3ccccc3cc2O)c(OC)cc1Cl,76*,100*,111*,26,2,5,91*,Full FLuc ctr=42*
CCOc1ccc(C(=O)C(C)OC(=O)c2nc(Cl)ccc2Cl)cc1 (stereo not drawn),1,16,0,-25,9,5,.,
O=C(Nc1ccccc1N1CCCCC1)C1CCN(S(=O)(=O)c2ccccc2C(F)(F)F)CC1,22,-12,5,16,-38,4,.,
CC(=O)c1cccc(NC(=O)C(C)OC(=O)CCc2nc3ccccc3c(=O)[nH]2)c1 (stereo not drawn),-15,-12,-3,.,2,-8,.,
CCCCCCCC(=O)N/N=C/c1ccc([N+](=O)[O-])o1,7,6,0,-6,16,-9,.,
COc1ccc(CCNC(=O)c2cc3c(=O)n4ccccc4nc3n(CCCN3CCOCC3)c2=N)cc1,-1,54*,15,28,-16,35,13,
OCC[C@H]1C[C@@H](O)[C@H](O)[C@]2(Cc3ccccc3CCO2)O1,2,9,1,-1,18,7,.,
COC(=O)c1ccccc1NC(=O)c1cc(-c2cccs2)on1,3,60*,24,-5,-23,-5,-8,
COc1ccc2c(c1OC)C(=O)N1c3ccccc3SC21 (stereo not drawn),9,-134,-5,-16,-101,-92,.,
COc1ccc(C(=O)NCCCNC(=O)c2ccc(C)nc2)cc1,.,13,-6,-15,-1,-9,.,
O=C(c1cn(-c2ccccc2)nc1-c1cccs1)N1CCN(c2ccccc2)CC1,58,59*,4,-18,-22,37,48*,Full FLuc ctr=64*
CCN(c1ccc(OC)cc1)c1ncnc2nc[nH]c12,-5,63*,-18,-25,-32,18,66*,Full FLuc ctr=36*
CCc1nn(CC(=O)NCCC2=CCCCC2)c(=O)c2cc3cc(F)ccc3n12,10,50*,0,0,3,-5,12,
CN(c1ncnc(N)c1[N+](=O)[O-])C1CCS(=O)(=O)C1 (stereo not drawn),-5,51*,-8,-20,6,8,44*,Full FLuc ctr=40*
SMILES,CSC inhib,Mdm2 MdmX PPI,Beta cell apopt,Gli-Sufu block,697 NFkB inh,Jurkat NFkB inh,Mdm2-MdmX conf,others
CCN1CCN(Cc2ccc(NC(=O)c3ccc(C)c(NC(=O)c4ccc5n[nH]nc5c4)c3)cc2C(F)(F)F)CC1,.,46,-10,2,1,-13,.,
Nc1cc(C(=O)OCC(=O)NCCNC(=O)COC(=O)c2ccc(Cl)c(N)c2)ccc1Cl,-5,-23,-10,-3,10,7,.,
Cc1cc(C2(c3ccc(O)c(C)c3)C(=O)Nc3ccccc32)ccc1O,?,57*,5,-12,-3,-15,39,
C[C@@]12C(=O)Nc3cc(F)c(F)cc3C(=O)N1[C@H]1c3cc(Cl)ccc3OC[C@@H]1[C@@H]2c1ccccc1,59,51*,6,17,16,15,34,
CCn1c(=O)c(C(=O)CN2CCN(S(=O)(=O)c3ccc(C)cc3C)CC2)c(N)n(Cc2ccccc2)c1=O,22,53*,4,8,26,29,43*,Full FLuc ctr=75*
CCCCN(c1ccccc1)c1ncnc(N)c1[N+](=O)[O-],-26,55*,-11,-16,14,19,83*,Full FLuc ctr=52*
C/C(=N\NC(=O)c1ccccc1OCc1ccc(F)cc1)c1ccccn1,31,93*,94*,47,-80,37,53*,Full FLuc ctr=45*
COc1ccc2oc(=Nc3ccccc3)c(-c3nc4ccccc4[nH]3)cc2c1,38,88*,25,-82,-172,-88,-84,
Cn1c(-c2ccccc2)c[n+]2c1-c1ccccc1C2,5,7,12,27,5,19,.,
C[C@H](CO)N1C[C@H](C)[C@@H](CN(C)S(=O)(=O)c2ccc(F)cc2)Oc2ccc(NC(=O)Nc3ccccc3)cc2C1=O,-22,34,-6,1,24,-2,.,
Cc1cc(C)cc(NC(=O)[C@H](Cc2c[nH]c3ccccc23)NC(=O)[C@@H]2Cc3ccccc3CN2)c1,4,60*,-5,-25,-17,-10,15,
CCSc1nc(N)c(C#N)c(-c2ccccc2Cl)c1C#N,-4,50*,4,-5,0,7,38,Full FLuc ctr=66*
CCCn1nc(C(=O)NCCN2CCOCC2)c2ccccc2c1=O,7,16,-3,-2,-13,-2,.,
CCN(CC)CCNC(=O)c1ccc(NC(=O)c2cn(-c3ccccc3)nc2-c2cccs2)cc1,33,98*,79*,20,-4,-29,64*,Full FLuc ctr=53*
COc1ccc(CN2CCc3c([nH]c4ccccc34)C2)cc1Br,50,69*,-8,20,-16,-5,25,

# Screening data: PubChem BioAssay, several laboratories
